Outcome data for 40 compounds are collected here from PubChem BioAssay (NCATS).

The source made the active and inactive calls. Calls follow the shape of the dose curve; as a rule, active = well fitted curve in the direction sought with a large enough effect (not every such curve was filed as active); inconclusive = small, poorly fitted or top-dose-only effect, or effect the other way, or another doubt; inactive = no such curve, though single readings can be large or run the other way.

Pyruvate kinase PKM (Homo sapiens), sequence (P14618 whole entry, looked up): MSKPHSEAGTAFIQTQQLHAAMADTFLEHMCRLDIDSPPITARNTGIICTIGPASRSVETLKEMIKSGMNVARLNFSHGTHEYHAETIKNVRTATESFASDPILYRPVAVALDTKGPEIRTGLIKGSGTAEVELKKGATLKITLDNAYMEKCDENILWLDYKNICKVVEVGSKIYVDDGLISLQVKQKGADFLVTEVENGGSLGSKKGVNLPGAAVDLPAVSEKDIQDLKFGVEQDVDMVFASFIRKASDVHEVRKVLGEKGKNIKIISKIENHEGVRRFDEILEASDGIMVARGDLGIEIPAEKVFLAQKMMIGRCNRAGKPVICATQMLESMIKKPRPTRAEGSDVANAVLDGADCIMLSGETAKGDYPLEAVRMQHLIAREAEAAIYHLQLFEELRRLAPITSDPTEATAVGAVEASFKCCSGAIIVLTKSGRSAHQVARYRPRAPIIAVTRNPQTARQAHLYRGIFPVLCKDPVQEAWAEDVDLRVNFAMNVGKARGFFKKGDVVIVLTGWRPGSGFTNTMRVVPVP

The test addresses Pyruvate kinase PKM (Homo sapiens) (UniProt P14618). Briefly: qHTS Assay for Activators of Human Muscle Pyruvate Kinase (AID 954). To be noted: purified human muscle pyruvate kinase, luciferase-coupled luminescence, 1 h; series mostly up to 57.5 µM. The protocol:
NIH Molecular Libraries Screening Centers Network [MLSCN]
NIH Chemical Genomics Center [NCGC]
Wael M. Rabeh, Lyudmila Nedyalkova and Hee-Wan Park [Structural Genomics Consortium, 100 College St. Toronto, Ontario, Canada]
Human pyruvate kinase muscle 2 enzyme was supplied as a highly purified (>95% pure) preparation by the Structural Genomics Consortium in Toronto (Ontario, Canada) and was assayed for its ability to generate ATP from ADP using phosphoenolpyruvate (PEP) as a substrate. ATP generation was detected in a coupled reaction by luciferase-mediated luminescence, an ATP-dependent process. Pyruvate kinase substrates, PEP and ADP, were present in the assay at Km and approximately […]-fold below Km respectively. The enzyme was assayed at an intermediate level of activity to screen for inhibitors and activators.
NCGC Assay Protocol Summary:
Three uL of substrate mix (final concentration, 50 mM imidazole pH 7.2, 50 mM KCl, 7 mM MgCl2, 0.5 mM PEP, 0.1 mM ADP, 0.01% Tween 20, 0.05% BSA) was dispensed into 1536 well plates. 23 nL of compound were delivered by a pin tool and 1 uL of enzyme mix (final concentration, 0.1 nM pyruvate kinase, 50 mM imidazole pH 7.2, 0.05% BSA) was added. Plates were incubated at room temperature for 1 hour. Two uL of detection and kinase stop mix (PKLight, Cambrex) was added, the plates centrifuged, and luminescence read by a ViewLux (Perkin Elmer) at 5 second exposure/plate. Data were normalized to the uninhibited and AC100 inhibition (no enzyme or 110 uM N-methyl-2,3-diphenyl-1,2,4-thiadiazol-5-imine; CID: 682802; LOPAC-S-4063). To monitor activation, 0.3 nM pyruvate kinase was included in one control column.
For orientation: In qHTS, concentration-response curves come from the screen itself.
As for `O=c1[nH]c(=O)n([C@H]2C[C@H](O)[C@@H](CO)O2)cc1Br`, the result was inactive.

As to `NCCCNCCSP(=O)(O)O`, the result was inactive.

Take `CCN(CC)CC(=O)Nc1c(C)cccc1C`: the result was inactive.

As to `COc1cc(Cc2cnc(N)nc2N)cc(OC)c1OC`, the result was inactive.

As for `CN(C)CCCN1c2ccccc2Sc2ccccc21`, the compound was called inactive.

As for `CC[N+](C)(C)c1cccc(O)c1`, the compound was called inactive.

In the case of `N[C@@H](COP(=O)(O)O)C(=O)O`, the compound was called inactive.

Take `Cc1nc2ccccn2c(=O)c1CCN1CCC(C(=O)c2ccc(F)cc2)CC1`: the compound was classed as inactive.

With `CSc1ccc(C(=O)c2[nH]c(=O)[nH]c2C)cc1`, the compound was called inactive.

As to `CN1CCN(C2=Nc3ccccc3Oc3ccc(Cl)cc32)CC1`, the outcome was inactive.

`CNCCCN1c2ccccc2CCc2ccccc21`: the compound was called inactive.

Turning to `Cc1ccc(S(=O)(=O)NC(=O)NN2CCCCCC2)cc1`, the result was inactive.

Take `Cc1nc2c([nH]1)c(=O)n(C)c(=O)n2Cc1ccco1`: the outcome was inactive.

Consider `CN(C)C(=O)Oc1cccc([N+](C)(C)C)c1`, for which the call was inactive.

Turning to `COC(=O)[C@H]1[C@H]2C[C@@H]3c4[nH]c5cc(OC)ccc5c4CCN3C[C@H]2C[C@@H](OC(=O)c2cc(OC)c(OC)c(OC)c2)[C@@H]1OC`, the compound was classed as inactive.

Take `CCNC(=O)N1CCN(CCCC(c2ccc(F)cc2)c2ccc(F)cc2)CC1`: the result was inactive.

`COCC(=O)O[C@]1(CCN(C)CCCc2nc3ccccc3[nH]2)CCc2cc(F)ccc2[C@@H]1C(C)C`: the call was inactive.

As to `C[N+](C)(C)CCOC(N)=O`, the compound was classed as inactive.

For `O=C1CC2(CCCC2)CC(=O)N1CCCCN1CCN(c2ncccn2)CC1`, the result was inactive.

As for `CN(C)CC/C=C1\c2ccccc2COc2ccccc21`, the outcome was inactive.

`O=C(O)CN(CCOCCOCCN(CC(=O)O)CC(=O)O)CC(=O)O`: the call was inactive.

With `Cc1ccc(Cl)c(Nc2ccccc2C(=O)O)c1Cl`, the outcome was inactive.

For the compound `O=C(O)CCCCCCCC(=O)O`, the result was inactive.

`CN(C)C(=O)Oc1ccc[n+](C)c1`: the compound was called inactive.

Take `CN(C)CCCN1c2ccccc2Sc2ccc(C(F)(F)F)cc21`: the compound was called inactive.

On to `CN1CCN(CC(=O)N2c3ccccc3C(=O)Nc3cccnc32)CC1`, for which the call was inactive.

As for `CCCCNc1ccc(C(=O)OCCN(C)C)cc1`, the compound was called inactive.

On to `C[C@H](CS)C(=O)N1CCC[C@H]1C(=O)O`, for which the compound was called inactive.

As to `COC(=O)[C@@H](N)Cc1ccc(O)c(O)c1`, the compound was classed as inactive.

As for `CCCOc1ccccc1-c1nc2n[nH]nc2c(=O)[nH]1`, the outcome was inactive.

Turning to `CCn1cc(C(=O)O)c(=O)c2cc3c(cc21)OCO3`, the compound was classed as inactive.

Turning to `CCCC(C(=O)OCCN(CC)CC)(c1ccccc1)c1ccccc1`, the compound was called inactive.

In the case of `Cc1ccc(=O)n(-c2ccccc2)c1`, the compound was called inactive.

As for `CCN(CC)CCNC(=O)c1ccc(NC(C)=O)cc1`, the call was inactive.

Turning to `CCCCNc1c(C(=O)OCC)c(C)nc2c1cnn2CC`, the call was inactive.

On to `CCO/C([O-])=N/c1c[n+](N2CCOCC2)no1`, for which the outcome was inactive.

As to `C[N+](C)(C)CCOC(=O)CCC(=O)OCC[N+](C)(C)C`, the compound was classed as inactive.

`CCCN(CCC)CCc1cccc2c1CC(=O)N2`: the compound was called inactive.

For the compound `NC(=O)N1c2ccccc2C=Cc2ccccc21`, the compound was classed as inactive.

As for `CN(C)CCOC(=O)COc1ccc(Cl)cc1`, the compound was called inactive.
